Screens from PubChem.
HP1b binding inh – HTS for Inhibitors of HP1-beta Chromodomain Interactions with Methylated Histone Tails. actives 0.56% (n = 390,000). AlphaScreen HP1-beta / biotin-H3K9me3 peptide binding. Chromobox protein homolog 1 (Homo sapiens), P83916. Potency, µM (top dose mostly 114 µM), without a hit: top-dose activity change, negative = inhibition, hits mostly inhibitors; further: nearly all actives have a fitted effect of over 70% in size
Target sequence (P83916 whole entry, looked up): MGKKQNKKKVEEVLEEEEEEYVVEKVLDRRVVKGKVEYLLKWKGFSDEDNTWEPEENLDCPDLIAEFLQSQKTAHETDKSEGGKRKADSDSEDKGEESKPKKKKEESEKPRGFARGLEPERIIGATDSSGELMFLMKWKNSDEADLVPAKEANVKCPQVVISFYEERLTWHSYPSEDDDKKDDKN
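AlphaScreen: HP1-beta (50 nM) preformed 30 min with biotin-H3(1-18)K9me3 peptide (50 nM) in PBS pH 7.4, 0.01% Tween-20. Compound added for 30 min at RT, then streptavidin donor/nickel chelate acceptor beads (10 ug/mL) for 30 min.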
BAZ2B inh – qHTS Assay for Inhibitors of BAZ2B | AlphaScreen BAZ2B-H3K14Ac peptide displacement | actives 4.4% (n = 360,000) | Potency, µM (top dose mostly 114 µM), for inactives: top-dose activity change, negative = inhibition, most hits filed as inhibitors | AID 504333, 2011 | Bromodomain adjacent to zinc finger domain protein 2B (Homo sapiens), Q9UIF8; further: on the % scale 0 is the no-effect control and ±100 the full control effect; nearly all actives have a fitted effect of over 60% in size
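Protein-peptide AlphaScreen: BAZ2B 50 nM, b-H3K14Ac 50 nM, 1x PBS pH 7.4 + 0.01% Tween-20. Preincubation 30 min RT; cpd 30 min RT (top 110 uM); beads 20 min RT, light-protected.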
L3MBTL1 block – qHTS Assay for the Inhibitors of L3MBTL1; actives 0.66% (n = 230,000); AlphaScreen L3MBTL1–H3K9me1 peptide binding; Potency, µM (highest dose often 57.1 µM), without a hit: top-dose activity, negative = inhibition, actives largely listed as inhibitors; Lethal(3)malignant brain tumor-like protein 1 (Homo sapiens), Q9Y468; AID 485360, 2010; further: on the % scale 0 is the no-effect control and ±100 the full control effect; nearly all actives have a fitted effect of over 60% in size
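First, the protein-peptide complex forms for 30 min at room temperature (L3MBTL1 50 nM, biotinylated H3K9me1 peptide 75 nM). Next, compounds are pin-transferred and incubated 30 min. Finally, AlphaScreen beads are added and read after 30 min.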
G9a block – qHTS Assay for Inhibitors of Histone Lysine Methyltransferase G9a; actives 8.8% (n = 350,000); G9a H3K9 monomethylation, AlphaScreen, 2 h; Potency, µM (highest dose often 102 µM), without a hit: at the top dose activity, negative = inhibition, most hits filed as inhibitors; Histone-lysine N-methyltransferase EHMT2 (Homo sapiens), Q96KQ7; AID 504332, 2011; further: on the % scale 0 is the no-effect control and ±100 the full control effect; nearly all actives have a fitted effect of over 75% in size
Target sequence (Q96KQ7 913-1193 limits assumed): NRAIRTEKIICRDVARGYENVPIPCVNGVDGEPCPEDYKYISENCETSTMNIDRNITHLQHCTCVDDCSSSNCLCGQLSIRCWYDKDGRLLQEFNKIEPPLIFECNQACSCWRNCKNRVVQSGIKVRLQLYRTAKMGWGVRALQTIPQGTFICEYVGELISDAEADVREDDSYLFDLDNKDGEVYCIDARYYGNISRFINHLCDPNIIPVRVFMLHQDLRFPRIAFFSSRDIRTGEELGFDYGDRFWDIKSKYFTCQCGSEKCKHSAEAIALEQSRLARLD
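Methyltransferase reactions run at room temperature for 2 h (20 nM enzyme, 500 nM biotin-H3K9 peptide, 20 uM SAM) after a 15 min compound preincubation; product detected by AlphaScreen beads and anti-H3K9me1 antibody.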
JMJD2A Tudor – qHTS Assay for Inhibitors of JMJD2A-Tudor Domain. Lysine-specific demethylase 4A (Homo sapiens), O75164. AlphaScreen JMJD2A-Tudor / H3K4me3 peptide binding. Potency, µM (series often up to 114 µM), without a hit: at the highest dose activity change, negative = inhibition, most hits filed as inhibitors. actives 4.4% (n = 390,000). AID 504339, 2011; further: on the % scale 0 is the no-effect control and ±100 the full control effect; nearly all actives have a fitted effect of over 50% in size
* hit, by the source's call; ? = inconclusive; . = no result shown; ! = not active in a repeat; [ ] = remark or other dose. The list is not random: actives were taken first. Their share in the collection is about 11%. The call rests on the fitted dose curve; in most records, active means well fitted inhibition curve with a large enough effect; inconclusive means small, poorly fitted or top-dose-only effect; inactive means no such curve, though single readings can be large or run the other way. Potency means the concentration at half of the fitted maximal effect.

SMILES | HP1b binding inh | BAZ2B inh | L3MBTL1 block | G9a block | JMJD2A Tudor
CCn1c(SCC(=O)c2cc(C)n(CC3CCCO3)c2C)nc2ccccc21 (centres undefined) | -20% | ? | -19% | 18µM* | ?
CN1N=C2c3ccccc3CCC2C1c1ccc(C(F)(F)F)cc1 (centres undefined) | 44% | -17% | . | 5% | 1%
CCN(CC)CCNCc1ccc(-c2ccc(Cl)cc2)o1 | -7% | ? | -5% | 50µM* | ?
Cc1oc(/C=N/NC(=O)CN(c2ccccc2Cl)S(C)(=O)=O)cc1Br | -17% | ? | -12% | ? | ?
N#Cc1ccc(N2CCN(S(=O)(=O)c3ccc4c(c3)CC(=O)N4)CC2)cc1 | . | . | . | . | -21%
C/C(=N\Nc1ccc([N+](=O)[O-])cc1)c1ccc(N2CCOCC2)cc1 | 6% | -3% | 3% | . | 4%
COc1ccccc1CNc1cc(-c2ccccc2)nc2nncn12 | 28% | -13% | . | -7%[59 µM] | -21%
CCC(=O)N1CCc2cc(S(=O)(=O)CCC(=O)Nc3ccc(OC)cc3)ccc21 | 36% | -3% | . | . | 11%
Cc1ccnc(NC(=O)C2CC(=O)N(c3ccc4c(c3)OCCO4)C2)c1 (centres undefined) | 14% | 79µM* | . | 19% | -14%
Fc1ccc(CNc2ccc(N3CCN(Cc4ccccc4)CC3)cc2)cc1 | 22µM* | 10µM* | 22µM* | 13µM* | 20µM*
COc1cc(CN2CCC(C(=O)NC3CCCC3)CC2)cc(Br)c1O | -50% | 50µM* | -8% | 10µM* | 3.2µM*
COc1ccc(-c2c(C)nn(Cc3ccccc3)c2N)cc1 | 9% | -35% | 3% | 45µM* | -29%
Cc1csc(NC(=O)c2cnc3ccccc3n2)n1 | -25% | -25% | . | 45µM* | -34%
Cc1cc(Br)ccc1NC(=O)CN1CCN(c2ccccn2)CC1 | 50% | 0% | . | 29%[2.33 µM] | -13%
OCC(O)C(O)C(O)C(O)C1NCCS1 (centres undefined) | ? | 21% | . | 50µM* | -10%
O=C(OCC#CCSc1nnc(-c2cccc3ccccc23)o1)c1ccco1 | 54% | 79µM*! | ? | 21%[0.501 µM] | 7%
O=S(=O)(N/N=C\c1ccc(-c2ccccc2Cl)o1)c1ccccc1 | ? | ? | -28% | 7.9µM* | -36%
Cc1ccccc1OCC(=O)Nc1ccccc1N1CCCCC1 | 140% | . | 30% | ? | 71%
O=C1CCc2cc(S(=O)(=O)NC3CCCCC3)cc3c2N1CC3 | 21% | -29% | ? | 50µM* | -6%
O=C(COC(=O)Cc1ccc(S(=O)(=O)N2CCOCC2)s1)NCCc1ccccc1 | 4% | 50µM* | . | ? | -27%
O=C1c2ccccc2C(=O)N1Cc1ccc2c(c1)OCO2 | 33% | 17% | . | -5%[12.7 µM] | 28%
COc1ccc(N=C2C(=Nc3ccc(OC)cc3)N(c3ccccc3)C(=S)N2C(=O)c2ccc(Cl)cc2)cc1 | ? | ? | -16% | 7.1µM* | ?
O=c1c([N+](=O)[O-])c(O)c2cccc3c2n1CCC3 | 35% | ? | . | 79µM* | ?
O=C(Nc1ccc2nc3n(c(=O)c2c1)CCCCC3)C(=O)N1CCN(c2ccc(F)cc2)CC1 | ? | -20% | . | 0% | 20µM*
Clc1ccc(-c2noc3ncnc(NCCc4ccccc4)c23)cc1 | 67% | 42%[57.1 µM] | . | 11%[59 µM] | -2%
COc1cccc(C(=O)Nc2ccc3nc(SCC(=O)N4CCOCC4)sc3c2)c1 | 69% | -10% | . | 9%[59 µM] | -4%
O=C(CCBr)Nc1cccc2cccnc12 | 7% | . | . | . | 79µM*
